IL-1B inflam inh: inhibitors of inflammasome signaling (IL-1 beta secretion); THP-1 LPS/ATP IL-1B secretion, AlphaLISA, 16 h; hits give low values; activity change, % at 57.5 µM; actives 4.7% (n = 360,000); in the data active means activity change below about -50%; inconclusive means mostly about -30% to -49%; further: on the % scale 0 is the no-effect control and ±100 the full control effect
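Secreted IL-1B measured by AlphaLISA bead assay after 16 h compound exposure of THP-1 cells; compounds (final up to 57.5 uM) added 1 h before LPS (250 ng/mL) and ATP (1.25 mM) stimulation; lower signal means less secretion.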
ASM inhibitor: blocks human secretory acid sphingomyelinase; P17405; placental ASM, HMU-PC fluorogenic substrate, 60 min; Potency, µM (top dose mostly 57.5 µM), for the others: at the top dose activity change, negative = inhibition, actives largely listed as inhibitors; actives 0.006% (n = 340,000); AID 504937; further: potency means the concentration at half of the fitted maximal effect
Target sequence (P17405 47-631 limits assumed): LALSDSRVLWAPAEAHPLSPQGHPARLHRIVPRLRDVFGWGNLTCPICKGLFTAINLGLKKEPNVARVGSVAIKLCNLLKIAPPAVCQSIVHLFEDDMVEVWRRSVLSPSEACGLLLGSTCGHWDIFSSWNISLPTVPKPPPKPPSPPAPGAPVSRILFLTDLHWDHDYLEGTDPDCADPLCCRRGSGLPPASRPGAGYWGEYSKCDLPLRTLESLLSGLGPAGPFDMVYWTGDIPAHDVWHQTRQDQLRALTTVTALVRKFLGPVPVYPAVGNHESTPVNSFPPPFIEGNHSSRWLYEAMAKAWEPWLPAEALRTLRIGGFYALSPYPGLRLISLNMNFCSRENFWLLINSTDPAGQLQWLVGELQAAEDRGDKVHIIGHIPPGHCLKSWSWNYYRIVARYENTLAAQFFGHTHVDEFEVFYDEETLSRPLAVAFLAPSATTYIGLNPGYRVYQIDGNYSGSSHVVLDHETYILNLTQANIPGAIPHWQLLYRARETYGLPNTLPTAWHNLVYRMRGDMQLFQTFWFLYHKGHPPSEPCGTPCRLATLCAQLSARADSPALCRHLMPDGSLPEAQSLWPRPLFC
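Steps: dispense placental human ASM, pin compound, wait 10 min at room temperature, add HMU-PC0 substrate at 9 uM final, incubate 60 min at 37 °C, add stop solution raising pH to 10, read fluorescence.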
TGFb inhibitor: inhibitors of TGF-b signaling | HepG2 CAGA-GFP TGF-b/SMAD3 reporter, GFP fluorescence, 18 h; TGF-beta stimulated, 500 pg/mL final | Potency, µM (series often up to 46.1 µM), for inactives: at the highest dose activity, negative = inhibition, actives largely listed as inhibitors | actives 1.2% (n = 410,000); further: potency means the concentration at half of the fitted maximal effect; on the % scale 0 is the no-effect control and ±100 the full control effect; nearly all actives have a fitted effect of over 65% in size
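HEPG2 CAGA-GFP cells (1000/well, DMEM with 1% FBS) were pre-incubated 2 h at 37 degrees C, given compound by pin tool, then stimulated with TGF-beta at 500 pg/mL final for 18 h before per-cell GFP fluorescence imaging.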
HepG2 tox: counter-screen for TGF-b inhibitors: cytotoxicity in HepG2 cells | HepG2 CAGA-GFP viability, ATP luminescence, 18 h | AID 588856 | actives 0.76% (n = 410,000) | Potency, µM (doses to about 46.1 µM), inactives show at the highest dose activity change, negative = cytotoxicity, actives largely listed as cytotoxic; further: potency means the concentration at half of the fitted maximal effect
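HepG2 CAGA-GFP cells (1000/well, DMEM with 1% FBS) received compound, then TGF-beta at 500 pg/mL final, and were incubated 18 hours at 37 degrees C. Viability was read by CellTiter-Glo luminescence. Media-only wells were set as complete cell-killing and DMSO as no toxicity.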
TDP1 cell CPT: growth inhibition of DT40 Tdp1-/-;hTDP1 cells with camptothecin (screen for TDP1 inhibitors); chicken DT40 Tdp1-/-;hTDP1 cells + 20 nM CPT, ATP luminescence, 48 h; Potency, µM (top dose mostly 46.2 µM), for inactives: at the highest dose activity change, negative = growth inhibition, usual class: inhibitors; actives 12% (n = 420,000); further: potency means the concentration at half of the fitted maximal effect; on the % scale 0 is the no-effect control and ±100 the full control effect; nearly all actives have a fitted effect of over 55% in size
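Chicken DT40 Tdp1-/- cells stably complemented with human TDP1 were seeded at 400 cells/well in medium containing 20 nM camptothecin, exposed to pin-transferred compounds, and grown at 37 °C for at least 48 hr. Viability was read as ATP luminescence.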
DT40 TDP1 no CPT: qHTS for Inhibitors of human tyrosyl-DNA phosphodiesterase 1 (TDP1): qHTS in cells in absence of CPT; DT40 Tdp1-/- hTDP1 cells, no CPT, ATP luminescence, 48 h; Potency, µM (highest dose often 46.2 µM), without a hit: at the top dose activity change, negative = growth inhibition, actives largely listed as inhibitors; actives 15% (n = 420,000); AID 686978, 2013; further: potency means the concentration at half of the fitted maximal effect; on the % scale 0 is the no-effect control and ±100 the full control effect; nearly all actives have a fitted effect of over 55% in size
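Compound effects on proliferation are scored in DT40 Tdp1-/-;hTDP1 cells in the absence of CPT. ATP levels (CellTiter-Glo luminescence) are recorded after a ≥48 hr, 37 °C incubation.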
* = called active by the depositor; i = inactive; ? = inconclusive; nt = no result shown; [ ] = remark or other dose. Compounds with a hit are over-represented: about 19% of the library has one in this group of screens. Unless noted, the call rests on the fitted dose curve; in most records, active means well fitted curve in the direction sought with a large enough effect; inconclusive means small, poorly fitted or top-dose-only effect, or another doubt; inactive means no such curve, though single readings can be large; an effect the other way counts as inactive or inconclusive.

SMILES	IL-1B inflam inh	ASM inhibitor	TGFb inhibitor	HepG2 tox	TDP1 cell CPT	DT40 TDP1 no CPT
COc1ccc(OCC(=O)Nc2ccc3c(c2)nc(CN2CCCC2)n3C)cc1	-11	-1%	8%	-6%	?	?
O=c1oc2ccccc2c(N2CCCCC2)c1CN1CCCC1	-8	5%	-7%	-8%	-16%	-9%
O=C(NC1(O)C(=O)c2ccccc2C1=O)c1ccccc1	-8	2%	-4%	11%	26µM*	?
Cc1ccccc1CC(=O)Nc1cc(C(C)(C)C)on1	8	1%	-3%	-8%	9%	-27%
O=C(CN1CCN(C(=O)c2cccc(S(=O)(=O)N3CCCC3)c2)CC1)Nc1cccc(F)c1	14	0%	0%	-12%	?	-12%
Cc1ccc(C)c(S(=O)(=O)NCc2ccc3c(c2)OCO3)c1	4	3%	2%	6%	1%	-1%
c1nc(C2CCCCC2)cc2cc3c(cc12)OCO3	30	0%	-28%	-16%	?	21µM*
CCc1noc(C)c1C(=O)Nc1nc2ccc(S(C)(=O)=O)cc2s1	20	7%	-4%	0%	?	?
CC(C)(C)c1cc(NCCCn2ccnc2)n2ncc(-c3ccc(Cl)cc3)c2n1	-86*	-4%	?	22µM*	?	18µM*
CC(C)CC(NC(=O)OC(C)(C)C)c1cn([C@@H](CCCCNC(=O)OC(C)(C)C)C(=O)N2CCN(C(=O)OC(C)(C)C)CC2)nn1 (stereo not given in full)	-28	3%	-23%	-18%	5.8µM*	3.7µM*
c1ccc(-c2ccc(OCCCNC3CCCC3)cc2)cc1	nt	-3%	?	-56%	15µM*	?
COC(=O)c1c(C)oc2ccc(N(C(=O)c3ccncc3)S(=O)(=O)c3ccccc3)cc12	0	3%	-17%	-1%	?	23µM*
CC(CCc1ccccc1)NC(=O)C1CCCN(C(=O)c2cc3sccc3n2C)C1 (stereo not given)	-12	-1%	?	-34%	18µM*	15µM*
CCOC(=O)C1CCCN(C(=O)c2cc3c(=O)n(C)c4ccccc4c3s2)C1 (stereo not given)	nt	nt	?	-30%	?	?
CCOc1ccccc1N=Nc1c(C)[nH]n(C(N)=S)c1=O	12	-3%	-13%	-15%	?	15µM*
O=C(CSc1ccc(Cl)cc1)Nc1cccc(NC(=O)c2ccco2)c1	-66*	-10%	0%	0%	?	-26%
O=C(NCCc1ccc(Cl)cc1)c1ccc2c(c1)N(Cc1ccccc1)CCS2	nt	nt	-2%	-17%	16µM*	?
CCOCc1ccccc1Nc1ncnc2onc(-c3ccc(Cl)cc3)c12	nt	nt	?	-10%	0%	?
CCOCCCN(C(=O)Cn1nnc(-c2ccc(C)o2)n1)C(C(=O)NC1CCCC1)c1ccc(C)o1 (stereo not given)	-52*	-3%	-22%	7%	?	?
CC(SC1=NCCS1)C(=O)Nc1nnc(-c2ccc(Br)cc2)s1 (stereo not given)	-20	-6%	-11%	-23%	?	?
COc1ccc(-c2cc(C(=O)N(C)CC(=O)Nc3cccc(F)c3)c3ccccc3n2)cc1OC	-2	nt	13%	-26%	21µM*	21µM*
Cc1cc(F)ccc1S(=O)(=O)Nc1ccccc1C(=O)NC1CCN(Cc2ccccc2)CC1	-15	4%	0%	-35%	?	?
O=S(=O)(Nc1ccncc1)c1cc(Cl)c(Cl)cc1Cl	13	-1%	13%	-35%	24%	-24%
CC(C)(C)CN1CCNC(=O)C1CC(=O)NCCN1CCCc2ccccc21 (stereo not given)	6	5%	-15%	-19%	-1%	0%
COc1ccc(-c2nc3cnc(N(C)C)nc3n(Cc3ccc(F)cc3)c2=O)cc1	nt	nt	nt	nt	-8%	-1%
SMILES	IL-1B inflam inh	ASM inhibitor	TGFb inhibitor	HepG2 tox	TDP1 cell CPT	DT40 TDP1 no CPT
CCOc1ccc(Oc2ccccc2NS(=O)(=O)c2ccc(CCC(=O)O)cc2)cc1	7	13%	-4%	-1%	?	?
C#CCOCCOCCOCCNc1nc(N2CCN(C(=O)CCCCCCCCCCNC(=O)[C@@H](CCC(=O)O)n3cc(CCCCCN)nn3)CC2)nc(N2CCN(C(=O)CCCCCCCCCCNC(=O)[C@H](CO)n3cc(CCCCCN)nn3)CC2)n1	?	-2%	?	-22%	5%	3%
COC(=O)c1ccccc1N(C)S(=O)(=O)c1cc2c3c(c1)CCC(=O)N3CCC2	33	3%	-1%	-17%	?	?
O=C(NCCCO)c1cc([N+](=O)[O-])cc2c1C=Cc1ccccc1O2	-7	-10%	-8%	-12%	?	?
CCn1nc(C)c(CN2CCCCC2C(=O)Nc2ccc(Oc3cccnc3)cc2)c1C (stereo not given)	i	4%	-2%	-20%	9.2µM*	16µM*
C=CCc1c(C)nc(-c2ccccc2)nc1Nc1ccc(O)cc1	-97*	0%	?	-24%	?	15µM*
CCn1c(C(=O)N2CCCC(C(=O)NCCCc3ccccc3)C2)cc2sccc21 (stereo not given)	?	-1%	-13%	-10%	21µM*	?
Cc1cc(O)c(C(=O)/C=C/c2ccccc2O)c(=O)o1	?	-3%	-11%	-23%	23µM*	29µM*
CS(=O)(=O)Nc1cccc(NC(=O)c2cccc3c(-c4cccc(C(N)=O)c4)coc23)c1	?	nt	10%	-3%	18µM*	?
CC(=O)n1cc(N(C(=O)CCl)c2ccc(Cl)cc2)c2ccccc21	0	-6%	?	7.9µM*	1.5µM*	1.3µM*
CCOc1ccc(N=Cc2ccc([N+](=O)[O-])cc2)c(O)c1	-52*	nt	?	-100%	23µM*	12µM*
